# Activity calls are given as the source filed them. The calls were made as follows: active = hit-call score of the fitted dose curve at least 0.9, where 1 is the maximum; inactive = score below 0.9.
# What was measured:
# Settings in all cases: mRNA level, 48 h; actives raise or lower the signal
# [1] = read-out: Cytochrome P450 (CYP2B6), CYP2B6 (gene 1555); test: LTEA_HepaRG_CYP2B6: Life Technologies and Expression Analysis (LTEA) Assay for Cytochrome P450 (CYP2B6) using HepaRG (AID 2283481)
# Summary of the method: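 CYP2B6 transcript level quantified by qRT-PCR against three housekeeping genes, fitted bidirectionally relative to DMSO. HepaRG cultures received chemicals for 48 h, 8-point half-log series from 100 uM in 0.5% DMSO, duplicate wells, serum-free induction medium.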
# [2] = read-out: Cytochrome P450 2C19 (Homo sapiens) (UniProt P33261); test: LTEA_HepaRG_CYP2C19: Life Technologies and Expression Analysis (LTEA) Assay for CYP2C19 using HepaRG (AID 2283482)
# Summary of the method: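 CYP2C19 transcript levels by qRT-PCR, normalized to three housekeeping genes, in HepaRG cells after 48 h chemical exposure. Eight-point half-log series topping at 100 uM, 0.5% DMSO vehicle. Increases and decreases both fitted against DMSO.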
# CYP2C8 (gene 1558) = test: LTEA_HepaRG_CYP2C8: Life Technologies and Expression Analysis (LTEA) Assay for CYP2C8 using HepaRG (AID 2283483)
# Summary of the method: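 HepaRG (human liver line), 48 h chemical exposure, 8-pt half-log series from 100 uM, 0.5% DMSO vehicle. Readout: CYP2C8 transcript by qRT-PCR, housekeeping-normalized. Bidirectional fit vs DMSO baseline.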
# CYP2C9 (gene 1559) = test: LTEA_HepaRG_CYP2C9: Life Technologies and Expression Analysis (LTEA) Assay for CYP2C9 using HepaRG (AID 2283484)
# Summary of the method: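 HepaRG, 48 h dosing, 8-pt half-log series, top 100 uM, 0.5% DMSO vehicle. Read-out: CYP2C9 transcript by TaqMan qRT-PCR, housekeeping-normalized (ACTB/GAPDH/POLR2A). Gain or loss fitted vs DMSO baseline.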
# CYP2E1 (gene 1571) = test: LTEA_HepaRG_CYP2E1: Life Technologies and Expression Analysis (LTEA) Assay for CYP2E1 using HepaRG (AID 2283485)
# Summary of the method: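 Assay uses 48 h exposure of HepaRG hepatic cells, eight concentrations to 100 uM. Expression of CYP2E1 is quantified by TaqMan qRT-PCR with ACTB, GAPDH and POLR2A normalization; curves fitted in both directions relative to vehicle.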
# CYP4A11 (gene 1579) = test: LTEA_HepaRG_CYP4A11: Life Technologies and Expression Analysis (LTEA) Assay for CYP4A11 using HepaRG (AID 2283486)
# Summary of the method: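 Readout is CYP4A11 transcript level by qRT-PCR, normalized to three housekeeping genes and fitted bidirectionally against 0.5% DMSO. Human HepaRG cells were treated 48 h, in duplicate, with an 8-point half-log series topping at 100 uM.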
# [3] = read-out: Cytochrome P450 3A4 (Homo sapiens) (UniProt P08684); test: LTEA_HepaRG_CYP3A4: Life Technologies and Expression Analysis (LTEA) Assay for CYP3A4 using HepaRG (AID 2283487)
# Summary of the method: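 HepaRG, 48 h exposure, 8-pt CRC from 100 uM (half-log), 0.5% DMSO, duplicates; serum-free induction medium. Readout: CYP3A4 mRNA, qRT-PCR, ACTB/GAPDH/POLR2A normalization. Bidirectional fit vs DMSO.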
# [4] = read-out: DNA damage-inducible transcript 3 (DDIT3), DDIT3 (gene 1649); test: LTEA_HepaRG_DDIT3: Life Technologies and Expression Analysis (LTEA) Assay for DNA damage-inducible transcript 3 (DDIT3) using HepaRG (AID 2283488)
# Summary of the method: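 Eight-point concentration-response (100 uM highest, half-log dilutions) in HepaRG, 48 h, duplicate wells. Endpoint: qRT-PCR mRNA, normalized (ACTB, GAPDH, POLR2A), bidirectional fitting with DMSO as baseline.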
# [5] = read-out: Pro-epidermal growth factor (Homo sapiens) (UniProt P01133); test: LTEA_HepaRG_EGF: Life Technologies and Expression Analysis (LTEA) Assay for Epidermal growth factor (EGF) using HepaRG (AID 2283489)
# Summary of the method: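 EGF transcript measured by Fluidigm TaqMan qRT-PCR with three housekeeping genes for normalization, 48 h after dosing HepaRG cultures in duplicate (top 100 uM, half-log steps, 0.5% DMSO vehicle). Gain or loss relative to DMSO fitted.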
# [6] = read-out: Early growth response protein 1 (EGR1) transcription factor, EGR1 (gene 1958); test: LTEA_HepaRG_EGR1: Life Technologies and Expression Analysis (LTEA) Assay for Early growth response protein 1 (EGR1) transcription factor using HepaRG (AID 2283490)
# Summary of the method: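 HepaRG, 48 h exposure, 8-pt half-log series from 100 uM, 0.5% DMSO vehicle; EGR1 transcript by TaqMan qRT-PCR (Fluidigm array), housekeeping-normalized; bidirectional fit relative to DMSO baseline.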
# [7] = read-out: Ezrin (EZR), EZR (gene 7430); test: LTEA_HepaRG_EZR: Life Technologies and Expression Analysis (LTEA) Assay for Ezrin (EZR) using HepaRG (AID 2283491)
# Summary of the method: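 Read-out is EZR transcript level by qRT-PCR, normalized to three housekeeping genes and fitted bidirectionally against the DMSO control. Human HepaRG cells received test chemicals for 48 h at eight half-log concentrations up to 100 uM in 0.5% DMSO.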
# [8] = read-out: Cytochrome P450 3A7 (Homo sapiens) (UniProt P24462); test: LTEA_HepaRG_CYP3A7: Life Technologies and Expression Analysis (LTEA) Assay for CYP3A7 using HepaRG (AID 2283492)
# Summary of the method: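 CYP3A7 transcript measured by qRT-PCR (ACTB, GAPDH, POLR2A normalization) after 48 h chemical exposure of HepaRG cells in duplicate. Eight half-log concentrations, maximum 100 uM, 0.5% DMSO vehicle; bidirectional curve fitting against DMSO baseline.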
# CYP3A5 (gene 1577) = test: LTEA_HepaRG_CYP3A5: Life Technologies and Expression Analysis (LTEA) Assay for CYP3A5 using HepaRG (AID 2283493)
# Summary of the method: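 Readout was CYP3A5 mRNA by qRT-PCR. HepaRG cultures were exposed for 48 h in serum-free induction medium to chemicals at up to 100 uM, and responses were fitted in both directions relative to DMSO vehicle.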
# [9] = read-out: Fatty Acid-Binding Protein 1 (FABP1), FABP1 (gene 2168); test: LTEA_HepaRG_FABP1: Life Technologies and Expression Analysis (LTEA) Assay for Fatty Acid-Binding Protein 1 (FABP1) using HepaRG (AID 2283494)
# Summary of the method: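 qRT-PCR readout of FABP1 transcript (normalized to three housekeeping genes) after 48 h chemical exposure of HepaRG cells; eight concentrations, half-log steps, max 100 uM, 0.5% DMSO vehicle; gain or loss fitted relative to DMSO baseline.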
# [10] = read-out: Cytochrome P450 7A1 (Homo sapiens) (UniProt P22680); test: LTEA_HepaRG_CYP7A1: Life Technologies and Expression Analysis (LTEA) Assay for Cytochrome P450 7A1 (CYP7A1) using HepaRG (AID 2283496)
# Summary of the method: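 Using 0.5% DMSO as vehicle and baseline, chemicals were tested in duplicate over an 8-point range from 100 uM on HepaRG cells for 48 h; qRT-PCR signals were normalised to ACTB, GAPDH and POLR2A.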
# [11] = read-out: growth arrest and DNA damage 45 (GADD45G), GADD45G (gene 10912); test: LTEA_HepaRG_GADD45G: Life Technologies and Expression Analysis (LTEA) Assay for growth arrest and DNA damage 45 (GADD45G) using HepaRG (AID 2283499)
# Summary of the method: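 GADD45G transcript level by qRT-PCR (housekeeping-normalized: ACTB, GAPDH, POLR2A) after 48 h chemical treatment of a single HepaRG lot in serum-free induction medium; eight-point half-log series up to 100 uM in 0.5% DMSO, duplicates, up- or down-regulation scored.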
# [12] = read-out: Cytochrome P450 4A22 (Homo sapiens) (UniProt Q5TCH4); test: LTEA_HepaRG_CYP4A22: Life Technologies and Expression Analysis (LTEA) Assay for Cytochrome P450 4A22 (CYP4A22) using HepaRG (AID 2283495)
# Summary of the method: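 Gene expression measured by qRT-PCR against three housekeeping genes (ACTB, GAPDH, POLR2A), with gain or loss fitted relative to 0.5% DMSO vehicle. HepaRG cultures received 48 h chemical treatment, top concentration 100 uM, half-log steps, duplicate wells.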
# [13] = read-out: Glutamate-cysteine ligase catalytic (GCLC), GCLC (gene 2729); test: LTEA_HepaRG_GCLC: Life Technologies and Expression Analysis (LTEA) Assay for Glutamate-cysteine ligase catalytic (GCLC) using HepaRG (AID 2283498)
# Summary of the method: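 HepaRG, 48 h exposure, 8-pt half-log series from 100 uM, 0.5% DMSO vehicle; TaqMan qRT-PCR for GCLC mRNA, housekeeping-normalized; bidirectional curve fit vs DMSO baseline.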
# Cytochrome P450 2C19 (Homo sapiens), sequence (P33261 whole entry, looked up): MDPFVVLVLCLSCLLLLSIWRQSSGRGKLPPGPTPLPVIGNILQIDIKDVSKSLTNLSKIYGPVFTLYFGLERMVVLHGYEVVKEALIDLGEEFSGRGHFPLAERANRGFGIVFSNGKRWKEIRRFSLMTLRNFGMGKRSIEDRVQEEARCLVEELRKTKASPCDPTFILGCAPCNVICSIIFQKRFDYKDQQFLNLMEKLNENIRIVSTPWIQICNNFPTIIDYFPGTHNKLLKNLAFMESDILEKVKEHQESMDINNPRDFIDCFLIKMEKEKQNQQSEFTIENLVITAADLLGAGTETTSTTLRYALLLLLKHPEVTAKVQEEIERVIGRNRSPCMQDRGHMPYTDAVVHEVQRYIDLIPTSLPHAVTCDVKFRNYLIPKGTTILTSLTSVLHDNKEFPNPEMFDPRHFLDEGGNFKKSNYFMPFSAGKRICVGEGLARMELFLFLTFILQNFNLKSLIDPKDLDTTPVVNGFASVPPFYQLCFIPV
# Cytochrome P450 3A7 (Homo sapiens), sequence (P24462 whole entry, looked up): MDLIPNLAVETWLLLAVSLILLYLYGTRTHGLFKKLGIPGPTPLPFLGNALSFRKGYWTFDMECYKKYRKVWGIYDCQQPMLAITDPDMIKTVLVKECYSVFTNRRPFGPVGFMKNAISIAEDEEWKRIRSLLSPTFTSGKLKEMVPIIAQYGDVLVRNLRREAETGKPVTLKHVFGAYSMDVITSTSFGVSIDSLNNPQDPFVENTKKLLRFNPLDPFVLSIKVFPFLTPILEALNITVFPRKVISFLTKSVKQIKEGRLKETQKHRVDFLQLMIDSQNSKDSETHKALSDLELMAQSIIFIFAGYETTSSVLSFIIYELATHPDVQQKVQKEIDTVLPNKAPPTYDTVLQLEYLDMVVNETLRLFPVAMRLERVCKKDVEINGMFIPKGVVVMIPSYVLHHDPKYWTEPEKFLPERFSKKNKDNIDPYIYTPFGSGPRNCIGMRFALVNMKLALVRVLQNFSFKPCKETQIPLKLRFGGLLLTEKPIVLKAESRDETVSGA
# Cytochrome P450 3A4 (Homo sapiens), sequence (P08684 whole entry, looked up): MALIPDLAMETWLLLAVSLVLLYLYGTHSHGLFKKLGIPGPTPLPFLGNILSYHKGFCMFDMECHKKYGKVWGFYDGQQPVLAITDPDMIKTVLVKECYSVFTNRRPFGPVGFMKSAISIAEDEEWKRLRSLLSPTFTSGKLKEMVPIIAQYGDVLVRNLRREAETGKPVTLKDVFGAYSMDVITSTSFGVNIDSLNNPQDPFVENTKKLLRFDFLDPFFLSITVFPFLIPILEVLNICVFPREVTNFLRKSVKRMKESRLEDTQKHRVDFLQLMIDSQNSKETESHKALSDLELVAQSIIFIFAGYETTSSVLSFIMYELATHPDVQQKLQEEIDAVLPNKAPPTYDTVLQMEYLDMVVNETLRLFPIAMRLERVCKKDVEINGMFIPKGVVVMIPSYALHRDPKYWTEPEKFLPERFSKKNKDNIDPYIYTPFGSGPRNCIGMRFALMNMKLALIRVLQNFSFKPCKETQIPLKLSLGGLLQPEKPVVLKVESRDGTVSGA
compound,measurement,setting,value
N#Cc1c(Cl)c(Cl)c(Cl)c(C#N)c1Cl,outcome,[1],inactive
same,outcome,[2],inactive
same,AC50,CYP2C8 (gene 1558),50 µM (active)
same,outcome,CYP2C9 (gene 1559),inactive
same,AC50,CYP2E1 (gene 1571),66.1 µM (active)
same,AC50,CYP4A11 (gene 1579),50 µM (active)
same,AC50,[3],19 µM (active)
same,AC50,[4],19.1 µM (active)
same,AC50,[5],6.66 µM (active)
same,outcome,[6],inactive
same,outcome,[7],inactive
same,AC50,[8],50 µM (active)
same,outcome,CYP3A5 (gene 1577),inactive
same,AC50,[9],77.7 µM (active)
same,outcome,[10],inactive
same,outcome,[11],inactive
O=C(Nc1ccccc1)Nc1cnns1,outcome,[1],inactive
same,AC50,[2],89.1 µM (active)
same,AC50,CYP2C8 (gene 1558),88.7 µM (active)
same,AC50,CYP2C9 (gene 1559),84 µM (active)
same,AC50,CYP2E1 (gene 1571),70.3 µM (active)
same,AC50,CYP4A11 (gene 1579),72.9 µM (active)
same,outcome,[3],inactive
same,AC50,[4],79.2 µM (active)
same,outcome,[5],inactive
same,AC50,[8],50 µM (active)
same,outcome,CYP3A5 (gene 1577),inactive
same,AC50,[9],65.5 µM (active)
same,AC50,[12],73.5 µM (active)
same,AC50,[10],50 µM (active)
same,outcome,[13],inactive
same,outcome,[11],inactive
Cc1[nH]c(=O)n(C(C)(C)C)c(=O)c1Cl,AC50,[1],15.6 µM (active)
same,AC50,[2],31.1 µM (active)
same,outcome,CYP2C8 (gene 1558),inactive
same,outcome,CYP2C9 (gene 1559),inactive
same,AC50,CYP2E1 (gene 1571),37 µM (active)
same,outcome,CYP4A11 (gene 1579),inactive
same,outcome,[3],inactive
same,outcome,[4],inactive
same,outcome,[5],inactive
same,outcome,[6],inactive
same,outcome,[7],inactive
same,outcome,[8],inactive
same,outcome,CYP3A5 (gene 1577),inactive
same,outcome,[9],inactive
same,outcome,[12],inactive
same,AC50,[10],18.8 µM (active)
same,outcome,[11],inactive
COP(=O)(OC)OC=C(Cl)Cl,AC50,[1],6.48 µM (active)
same,outcome,[2],inactive
same,outcome,CYP2C8 (gene 1558),inactive
same,outcome,CYP2C9 (gene 1559),inactive
same,outcome,CYP2E1 (gene 1571),inactive
same,outcome,CYP4A11 (gene 1579),inactive
same,outcome,[3],inactive
same,outcome,[4],inactive
same,outcome,[5],inactive
same,outcome,[6],inactive
same,outcome,[7],inactive
same,outcome,[8],inactive
same,outcome,CYP3A5 (gene 1577),inactive
same,outcome,[12],inactive
same,outcome,[10],inactive
same,outcome,[11],inactive
C[C@H]1[C@H](c2ccc(Cl)cc2)SC(=O)N1C(=O)NC1CCCCC1,AC50,[1],81.7 µM (active)
same,AC50,[2],89 µM (active)
same,AC50,CYP2C8 (gene 1558),77.8 µM (active)
same,AC50,CYP2C9 (gene 1559),78.6 µM (active)
same,AC50,CYP2E1 (gene 1571),32.5 µM (active)
same,AC50,CYP4A11 (gene 1579),40.4 µM (active)
same,AC50,[3],90 µM (active)
same,AC50,[4],72.3 µM (active)
same,outcome,[5],inactive
same,outcome,[6],inactive
same,AC50,[7],77.9 µM (active)
same,AC50,[8],61.6 µM (active)
same,outcome,CYP3A5 (gene 1577),inactive
same,AC50,[9],55.8 µM (active)
same,AC50,[12],47.1 µM (active)
same,AC50,[10],78.9 µM (active)
same,AC50,[11],72.9 µM (active)
O=C(O)CCCOc1ccc(Cl)cc1Cl,AC50,[1],15.2 µM (active)
same,AC50,[2],14 µM (active)
same,AC50,CYP2C8 (gene 1558),14.6 µM (active)
same,outcome,CYP2C9 (gene 1559),inactive
same,outcome,CYP2E1 (gene 1571),inactive
same,AC50,CYP4A11 (gene 1579),10.1 µM (active)
same,outcome,[3],inactive
same,outcome,[4],inactive
same,outcome,[5],inactive
same,outcome,[6],inactive
same,outcome,[7],inactive
same,AC50,CYP3A5 (gene 1577),36.5 µM (active)
same,AC50,[9],10.1 µM (active)
same,outcome,[12],inactive
same,outcome,[10],inactive
same,outcome,[11],inactive

# — PubChem BioAssay (EPA / NIEHS)
